# Laboratory results taken from paper PMC5540273 (PLoS ONE, 2017).
# Several values for one entry are separate records, joined by “and”; a condition that tells them apart may be missing. Identical values can stand only once. Like-named read-outs stand apart in the source and are kept apart here.
# Key:
# [1] = system: DMPK; conditions: concentration: 1 μM, replicates: in singlicate, n = 1
# [2] = system: T1, DRAK1; conditions: concentration: 1 μM, replicates: in singlicate, n = 1
# T1 construct: gene STK17A
# [3] = system: T2, DRAK2; conditions: concentration: 1 μM, replicates: in singlicate; n = 1
# T2 construct: gene STK17B
# [4] = system: DYRK1A; conditions: concentration: 1 μM, replicates: in singlicate; n = 1
# [5] = system: DYRK1B; conditions: concentration: 1 μM, replicates: in singlicate, n = 1
# [6] = system: DYRK2; conditions: concentration: 1 μM, replicates: in singlicate, n = 1
# [7] = system: EGFR; conditions: concentration: 1 μM, replicates: in singlicate, n = 1
# [8] = system: EIF2AK1; conditions: concentration: 1 μM, replicates: in singlicate; n = 1
# [9] = system: EPHA1; conditions: concentration: 1 μM, replicates: in singlicate, n = 1
# [10] = system: EPHA2; conditions: concentration: 1 μM, replicates: in singlicate, n = 1
# [11] = system: EPHA3; conditions: concentration: 1 μM, replicates: in singlicate, n = 1
# [12] = system: EPHA4; conditions: concentration: 1 μM, replicates: in singlicate, n = 1
# [13] = system: EPHA5; conditions: concentration: 1 μM, replicates: in singlicate, n = 1
# [14] = system: EPHA6; conditions: concentration: 1 μM, replicates: in singlicate, n = 1
# [15] = system: EPHA7; conditions: concentration: 1 μM, replicates: in singlicate, n = 1
# [16] = system: EPHA8; conditions: concentration: 1 μM, replicates: in singlicate, n = 1
# [17] = system: EPHB1; conditions: concentration: 1 μM, replicates: in singlicate, n = 1
# [18] = system: EPHB2; conditions: concentration: 1 μM, replicates: in singlicate, n = 1
# [19] = system: EPHB3; conditions: concentration: 1 μM, replicates: in singlicate, n = 1
# [20] = system: EPHB4; conditions: concentration: 1 μM, replicates: in singlicate, n = 1
# 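Also: KINOMEscan kinase panel screen.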
compound,measurement,setting,value
Cl.Oc1cccc(Nc2ccnc3cc(-c4ccncc4)ccc23)c1 [GW494601],%Inh,[1],0%
same,%Inh,[2],11%
same,%Inh,[3],0%
same,%Inh,[4],25%
same,%Inh,[5],7%
same,%Inh,[6],43%
same,%Inh,[7],76%
same,%Inh,[8],0%
same,%Inh,[9],98.8%
same,%Inh,[10],84%
same,%Inh,[11],76%
same,%Inh,[12],84%
same,%Inh,[13],95.3%
same,%Inh,[14],88%
same,%Inh,[15],0%
same,%Inh,[16],97%
same,%Inh,[17],96.2%
same,%Inh,[18],70%
same,%Inh,[19],27%
same,%Inh,[20],94.2%
Cc1cccc(-c2nc(Nc3ccc4ncsc4c3)c3ccccc3n2)n1 [GW867588],%Inh,[1],0%
same,%Inh,[2],0%
same,%Inh,[3],0%
same,%Inh,[4],3%
same,%Inh,[5],0%
same,%Inh,[6],33%
same,%Inh,[7],2%
same,%Inh,[8],0%
same,%Inh,[9],0%
same,%Inh,[10],0%
same,%Inh,[11],22%
same,%Inh,[12],21%
same,%Inh,[13],6%
same,%Inh,[14],21%
same,%Inh,[15],0%
same,%Inh,[16],4%
same,%Inh,[17],30%
same,%Inh,[18],0%
same,%Inh,[19],22%
same,%Inh,[20],0%
CCn1cnc2c(N)ncnc21 [GW345098],%Inh,[1],0%
same,%Inh,[2],6%
same,%Inh,[3],9%
same,%Inh,[4],0%
same,%Inh,[5],28%
same,%Inh,[6],12%
same,%Inh,[7],15%
same,%Inh,[8],0%
same,%Inh,[9],6%
same,%Inh,[10],14%
same,%Inh,[11],0%
same,%Inh,[12],7%
same,%Inh,[13],16%
same,%Inh,[14],17%
same,%Inh,[15],3%
same,%Inh,[16],1%
same,%Inh,[17],7%
same,%Inh,[18],0%
same,%Inh,[19],17%
same,%Inh,[20],14%
CC(C)Oc1ccc2c(-c3ccnc(Nc4ccc(N5CCN(C)CC5)cc4)n3)cnn2n1 [GW696155],%Inh,[1],74%
same,%Inh,[2],99.5%
same,%Inh,[3],94.5%
same,%Inh,[4],61%
same,%Inh,[5],61%
same,%Inh,[6],91.6%
same,%Inh,[7],50%
same,%Inh,[8],0%
same,%Inh,[9],48%
same,%Inh,[10],0%
same,%Inh,[11],33%
same,%Inh,[12],1%
same,%Inh,[13],0%
same,%Inh,[14],11%
same,%Inh,[15],7%
same,%Inh,[16],9%
same,%Inh,[17],9%
same,%Inh,[18],0%
same,%Inh,[19],13%
same,%Inh,[20],26%
NS(=O)(=O)c1cccc(-c2ccc3nccc(-c4cccc(S(N)(=O)=O)c4)c3c2)c1 [GW867253],%Inh,[1],2%
same,%Inh,[2],0%
same,%Inh,[3],0%
same,%Inh,[4],0%
same,%Inh,[5],0%
same,%Inh,[6],32%
same,%Inh,[7],0%
same,%Inh,[8],0%
same,%Inh,[9],0%
same,%Inh,[10],0%
same,%Inh,[11],11%
same,%Inh,[12],0%
same,%Inh,[13],2%
same,%Inh,[14],0%
same,%Inh,[15],0%
same,%Inh,[16],4%
same,%Inh,[17],0%
same,%Inh,[18],0%
same,%Inh,[19],0%
same,%Inh,[20],0%
Nc1nc(-c2ccc3c(N)n[nH]c3c2)cc(N2CCCC2)n1 [GSK2227430],%Inh,[1],0%
same,%Inh,[2],73%
same,%Inh,[3],0%
same,%Inh,[4],9%
same,%Inh,[5],4%
same,%Inh,[6],37%
same,%Inh,[7],2%
same,%Inh,[8],0%
same,%Inh,[9],0%
same,%Inh,[10],12%
same,%Inh,[11],3%
same,%Inh,[12],5%
same,%Inh,[13],0%
same,%Inh,[14],6%
same,%Inh,[15],0%
same,%Inh,[16],6%
same,%Inh,[17],0%
same,%Inh,[18],0%
same,%Inh,[19],13%
same,%Inh,[20],10%
COc1ccc(S(=O)(=O)NC2CCN(c3cc(C)nc(Nc4cccc(C#N)c4)n3)CC2)cc1.O=C(O)C(F)(F)F [GSK1653539],%Inh,[1],0%
same,%Inh,[2],0%
same,%Inh,[3],0%
same,%Inh,[4],6%
same,%Inh,[5],39%
same,%Inh,[6],12%
same,%Inh,[7],18%
same,%Inh,[8],0%
same,%Inh,[9],0%
same,%Inh,[10],0%
same,%Inh,[11],7%
same,%Inh,[12],11%
same,%Inh,[13],0%
same,%Inh,[14],0%
same,%Inh,[15],0%
same,%Inh,[16],0%
same,%Inh,[17],7%
same,%Inh,[18],0%
same,%Inh,[19],13%
same,%Inh,[20],16%
CC(C)(CN)c1nc(-c2ccc(Cl)c(O)c2)c(-c2ccncc2)[nH]1.O=C(O)C(F)(F)F [SB-477794],%Inh,[1]; 1 µM,0% and 98.6%
same,%Inh,[2]; 1 µM,0% and 5%
same,%Inh,[3],0%
same,%Inh,[4],0%
same,%Inh,[5]; 1 µM,0% and 5%
same,%Inh,[6]; 1 µM,0% and 5%
same,%Inh,[7]; 1 µM,70% and 47%
same,%Inh,[8],0%
same,%Inh,[9]; 1 µM,97.1% and 95.8%
same,%Inh,[10]; 1 µM,26% and 33%
same,%Inh,[11]; 1 µM,50% and 61%
same,%Inh,[12]; 1 µM,42% and 23%
same,%Inh,[13]; 1 µM,0% and 2%
same,%Inh,[14]; 1 µM,74% and 63%
same,%Inh,[15]; 1 µM,35% and 20%
same,%Inh,[16]; 1 µM,87% and 85%
same,%Inh,[17]; 1 µM,45% and 20%
same,%Inh,[18]; 1 µM,37% and 30%
same,%Inh,[19]; 1 µM,35% and 14%
same,%Inh,[20]; 1 µM,24% and 38%
N#Cc1ccc(-c2cc(-c3c[nH]nc3-c3ccccn3)ccn2)cc1 [GW693028],%Inh,[1],0%
same,%Inh,[2],0%
same,%Inh,[3],0%
same,%Inh,[4],17%
same,%Inh,[5],0%
same,%Inh,[6],0%
same,%Inh,[7],0%
same,%Inh,[8],6%
same,%Inh,[9],17%
same,%Inh,[10],2%
same,%Inh,[11],18%
same,%Inh,[12],2%
same,%Inh,[13],0%
same,%Inh,[14],0%
same,%Inh,[15],44%
same,%Inh,[16],39%
same,%Inh,[17],7%
same,%Inh,[18],8%
same,%Inh,[19],5%
same,%Inh,[20],11%
O=C1Cc2cc(Nc3nc(NCc4cccc(S(=O)(=O)C(F)(F)F)c4)ncc3C(F)(F)F)ccc2N1,%Inh,[1],5%
same,%Inh,[2],6%
same,%Inh,[3],0%
same,%Inh,[4],13%
same,%Inh,[5],26%
same,%Inh,[6],0%
same,%Inh,[7],0%
same,%Inh,[8],0%
same,%Inh,[9],19%
same,%Inh,[10],3%
same,%Inh,[11],0%
same,%Inh,[12],0%
same,%Inh,[13],10%
same,%Inh,[14],0%
same,%Inh,[15],0%
same,%Inh,[16],0%
same,%Inh,[17],0%
same,%Inh,[18],0%
same,%Inh,[19],1%
same,%Inh,[20],8%
Cc1ccc(C(=O)NCC(N)=O)cc1-n1c(C)cc(OCc2ccc(F)cc2F)c(Br)c1=O,%Inh,[1],0%
same,%Inh,[2],0%
same,%Inh,[3],5%
same,%Inh,[4],0%
same,%Inh,[5],0%
same,%Inh,[6],0%
same,%Inh,[7],11%
same,%Inh,[8],0%
same,%Inh,[9],25%
same,%Inh,[10],40%
same,%Inh,[11],0%
same,%Inh,[12],12%
same,%Inh,[13],0%
same,%Inh,[14],27%
same,%Inh,[15],18%
same,%Inh,[16],15%
same,%Inh,[17],20%
same,%Inh,[18],19%
same,%Inh,[19],25%
same,%Inh,[20],27%
COc1cc2c(cc1OC[C@@H](O)CO)ncc1c3ccc(C#N)cc3[nH]c21,%Inh,[1],0%
same,%Inh,[2],98.7%
same,%Inh,[3],99.7%
same,%Inh,[4],99%
same,%Inh,[5],83%
same,%Inh,[6],86%
same,%Inh,[7],0%
same,%Inh,[8],0%
same,%Inh,[9],4%
same,%Inh,[10],0%
same,%Inh,[11],0%
same,%Inh,[12],8%
same,%Inh,[13],11%
same,%Inh,[14],10%
same,%Inh,[15],0%
same,%Inh,[16],0%
same,%Inh,[17],0%
same,%Inh,[18],0%
same,%Inh,[19],14%
same,%Inh,[20],4%
Cc1nnc(-c2ccc3ncc(-c4ccc(S(C)=O)cc4)n3c2)o1 (stereo not drawn),%Inh,[1],1%
same,%Inh,[2],0%
same,%Inh,[3],7%
same,%Inh,[4],16%
same,%Inh,[5],66%
same,%Inh,[6],6%
same,%Inh,[7],9%
same,%Inh,[8],6%
same,%Inh,[9],0%
same,%Inh,[10],0%
same,%Inh,[11],2%
same,%Inh,[12],8%
same,%Inh,[13],11%
same,%Inh,[14],22%
same,%Inh,[15],1%
same,%Inh,[16],1%
same,%Inh,[17],0%
same,%Inh,[18],18%
same,%Inh,[19],12%
same,%Inh,[20],0%
CN1c2ccc(CNc3ccc(F)cc3)cc2-c2c(cnn2C)S1(=O)=O,%Inh,[1],1%
same,%Inh,[2],0%
same,%Inh,[3],0%
same,%Inh,[4],0%
same,%Inh,[5],0%
same,%Inh,[6],0%
same,%Inh,[7],0%
same,%Inh,[8],0%
same,%Inh,[9],0%
same,%Inh,[10],9%
same,%Inh,[11],0%
same,%Inh,[12],0%
same,%Inh,[13],0%
same,%Inh,[14],0%
same,%Inh,[15],0%
same,%Inh,[16],0%
same,%Inh,[17],0%
same,%Inh,[18],17%
same,%Inh,[19],0%
same,%Inh,[20],1%
Nc1nccc(-c2c(-c3ccc(F)cc3)ncn2C2CCN(CC(F)(F)F)CC2)n1 [SB-236560],%Inh,[1],11%
same,%Inh,[2],0%
same,%Inh,[3],1%
same,%Inh,[4],5%
same,%Inh,[5],28%
same,%Inh,[6],0%
same,%Inh,[7],29%
same,%Inh,[8],20%
same,%Inh,[9],0%
same,%Inh,[10],0%
same,%Inh,[11],0%
same,%Inh,[12],0%
same,%Inh,[13],0%
same,%Inh,[14],0%
same,%Inh,[15],0%
same,%Inh,[16],0%
same,%Inh,[17],0%
same,%Inh,[18],14%
same,%Inh,[19],0%
same,%Inh,[20],0%
